The full ranking holds about 33,000 sequences; the median of “e-score” is about -0.05, and the highest 2% start at about 0.38. Shown is part of a subset that was picked to be rich in the highest values.

In the assay the target is T1, SIX1-Q177R homeodomain (human, UniProt Q15475 108-198, Q177R).
T1 sequence: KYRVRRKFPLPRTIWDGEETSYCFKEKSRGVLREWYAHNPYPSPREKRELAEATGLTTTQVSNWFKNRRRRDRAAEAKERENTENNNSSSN
Briefly: universal protein binding microarray; Universal all-10-mer PBM (8x60K, AMADID 030236), 300 nM GST-tagged protein, Alexa Fluor 488 anti-GST; buffer, salt, pH and temperature not stated (as in Berger); high values mean tight binding. The settings on record: protein: ivt; tags: N-terminal GST; dsDNA, one strand shown. The gist of the method:
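After in vitro transcription/translation, GST-tagged homeodomains were quantified against a recombinant GST standard curve by anti-GST western blot. They were then placed in duplicate at 300 nM final concentration on universal 'all 10-mer' protein binding microarrays of 8×60K format.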
GCTATACC: the binding signal is 0.169 ± 0.0037 E-score.

With AACACTCT, the binding signal amounted to 0.35 ± 0.036 E-score.

As to CAGCGGGG, the binding signal was determined as 0.194 ± 0.00852 E-score.

For ATACACTC, the binding signal stood at 0.369 ± 0.0201 E-score.

Consider GGACACAC, for which the binding signal came to 0.382 ± 0.0328 E-score.

Regarding GTGTTTTA, the binding signal stood at 0.361 ± 0.026 E-score.

AACACGGG: the binding signal was 0.432 ± 0.00733 E-score.

In the case of AGCGGGTG, the binding signal stood at 0.333 ± 0.0119 E-score.

Take CGACAACA: the binding signal is 0.245 ± 0.0238 E-score.

For the sequence GTGGGGTA, the binding signal turned out to be 0.278 ± 0.0225 E-score.

Turning to CTCGGCAC, the binding signal worked out at 0.194 ± 0.0445 E-score.

For the sequence CACGAGAA, the binding signal was determined as 0.2024 ± 0.00175 E-score.

As for CCGATCCA, the binding signal stood at 0.188 ± 0.0051 E-score.

Regarding CGGCTGAC, the binding signal amounted to 0.174 ± 0.0351 E-score.

Consider ACACTGTC, for which the binding signal was 0.336 ± 0.0232 E-score.

Turning to CATACTCC, the binding signal was determined as 0.21183 ± 0.000205 E-score.

With GACGCCAC, the binding signal turned out to be 0.201 ± 0.00624 E-score.

As to CAACCACG, the binding signal was determined as 0.155 ± 0.0108 E-score.

On to ACCTCTAC, for which the binding signal turned out to be 0.151 ± 0.00402 E-score.

Take CCCGCGCA: the binding signal was 0.176 ± 0.0199 E-score.

With GATCCCCC, the binding signal was 0.368 ± 0.0192 E-score.

On to ACACGTGT, for which the binding signal stood at 0.4552 ± 0.00158 E-score.

As to CTCCGTTC, the binding signal worked out at 0.182 ± 0.0356 E-score.

In the case of ACGCCCAC, the binding signal is 0.208 ± 0.00669 E-score.

Regarding ACACTCCG, the binding signal worked out at 0.3884 ± 0.00235 E-score.

For the sequence ACCCGCGT, the binding signal was determined as 0.229 ± 0.0104 E-score.

For the sequence GGTATATA, the binding signal was 0.1906 ± 0.000509 E-score.

Turning to CCAGTGGG, the binding signal is 0.224 ± 0.0185 E-score.

Regarding GGGGTCAC, the binding signal amounted to 0.29 ± 0.0253 E-score.

Regarding ACACCGCG, the binding signal came out at 0.4808 ± 0.00187 E-score.

Consider ACACAGGG, for which the binding signal came out at 0.158 ± 0.0633 E-score.

On to GATAATAC, for which the binding signal was determined as 0.1568 ± 0.000269 E-score.

Turning to AAGTGGTG, the binding signal was 0.337 ± 0.0139 E-score.

For the sequence ACTGGTAT, the binding signal was determined as 0.2685 ± 0.000262 E-score.

Consider CACTAACC, for which the binding signal was determined as 0.17 ± 0.00501 E-score.

CGGTGTGA: the binding signal was 0.434 ± 0.0168 E-score.

Consider AATACCCT, for which the binding signal worked out at 0.171 ± 0.00453 E-score.

Regarding ACGTGCTC, the binding signal stood at 0.215 ± 0.0224 E-score.

Turning to AGGGGGTC, the binding signal was found to be 0.271 ± 0.0446 E-score.

With CACGCCTG, the binding signal came out at 0.202 ± 0.0125 E-score.

As to ACATGGTG, the binding signal amounted to 0.33 ± 0.0163 E-score.

As for AAGGGGTA, the binding signal was 0.2871 ± 0.000587 E-score.

As for AACACGGC, the binding signal was found to be 0.35 ± 0.00429 E-score.

Consider ACTCTACA, for which the binding signal amounted to 0.296 ± 0.00689 E-score.

Consider AGGTGTCA, for which the binding signal amounted to 0.4862 ± 0.000651 E-score.

Turning to CGCCGGCG, the binding signal was 0.192 ± 0.0602 E-score.

On to ACACGACG, for which the binding signal is 0.368 ± 0.0133 E-score.

With CGGGGTAA, the binding signal amounted to 0.235 ± 0.0071 E-score.

For ACCCTCGT, the binding signal was 0.1905 ± 0.000806 E-score.

Regarding GCGTACGC, the binding signal was found to be 0.235 ± 0.0141 E-score.

As to CAGCACCG, the binding signal amounted to 0.242 ± 0.0129 E-score.

Turning to ACACCCCT, the binding signal was determined as 0.4748 ± 0.00334 E-score.

With CCACCCTA, the binding signal stood at 0.174 ± 0.00684 E-score.

As for ACACGACT, the binding signal was 0.411 ± 0.00971 E-score.

Consider CGGATCCA, for which the binding signal is 0.232 ± 0.0264 E-score.

For ACCCTCTC, the binding signal was 0.164 ± 0.0166 E-score.

As to AGCACCAA, the binding signal was determined as 0.196 ± 0.00899 E-score.

Regarding GTGTGAAC, the binding signal amounted to 0.362 ± 0.00749 E-score.

In the case of ACACGTAT, the binding signal amounted to 0.388 ± 0.00574 E-score.

GGATCCCC: the binding signal was 0.298 ± 0.0202 E-score.

Consider GGGACACC, for which the binding signal turned out to be 0.478 ± 0.0106 E-score.

GACGGTGC: the binding signal turned out to be 0.175 ± 0.00182 E-score.

For GTACACAC, the binding signal was found to be 0.355 ± 0.0185 E-score.

As for ATACACCA, the binding signal turned out to be 0.47 ± 0.0019 E-score.

As for AGGTATCC, the binding signal stood at 0.344 ± 0.00693 E-score.

In the case of ATACCAAC, the binding signal came to 0.163 ± 0.00749 E-score.

Take CCATGGGA: the binding signal was 0.153 ± 0.052 E-score.

For CCCGACAC, the binding signal turned out to be 0.45 ± 0.0155 E-score.

For CACTCCCA, the binding signal amounted to 0.273 ± 0.0105 E-score.

Turning to ACACGTAC, the binding signal came out at 0.353 ± 0.00478 E-score.

As to CCGTGTTC, the binding signal came out at 0.384 ± 0.0141 E-score.

For GACACAAA, the binding signal was 0.224 ± 0.11 E-score.

In the case of GGTGTATA, the binding signal came out at 0.458 ± 0.0157 E-score.

As to CCCTTCTA, the binding signal was 0.177 ± 0.0196 E-score.

Consider CCCGGATA, for which the binding signal was found to be 0.164 ± 0.0511 E-score.

Regarding CGGTGCAC, the binding signal was 0.296 ± 0.017 E-score.

For the sequence GGGGTCAA, the binding signal turned out to be 0.253 ± 0.0228 E-score.

Regarding ACACGGAT, the binding signal is 0.392 ± 0.0346 E-score.

In the case of TCAGGGGA, the binding signal amounted to 0.165 ± 0.0187 E-score.

As to AGTGTCCA, the binding signal stood at 0.348 ± 0.00804 E-score.

With CGGGGTGA, the binding signal was 0.166 ± 0.0603 E-score.

As for CCCTACCA, the binding signal worked out at 0.167 ± 0.0194 E-score.

For TGGAGTAA, the binding signal worked out at 0.233 ± 0.068 E-score.

ACACGCTA: the binding signal stood at 0.383 ± 0.0134 E-score.

Regarding CCAAGCCC, the binding signal worked out at 0.155 ± 0.0141 E-score.

As to ACACGATA, the binding signal amounted to 0.3751 ± 0.00175 E-score.

As to CGAGTGTC, the binding signal was determined as 0.415 ± 0.00743 E-score.

As for AGGGACAC, the binding signal is 0.402 ± 0.019 E-score.

On to GAGGTATC, for which the binding signal came to 0.337 ± 0.00525 E-score.

ACACGTCA: the binding signal turned out to be 0.323 ± 0.0149 E-score.

For CCGGATCC, the binding signal turned out to be 0.249 ± 0.0202 E-score.

For CTCGTGTA, the binding signal amounted to 0.398 ± 0.00843 E-score.

Take TGCACCAA: the binding signal amounted to 0.211 ± 0.0149 E-score.

As for CTTCTACC, the binding signal was found to be 0.203 ± 0.0258 E-score.

For the sequence GGGATCAC, the binding signal amounted to 0.2771 ± 0.000933 E-score.

For GGGGTAAC, the binding signal stood at 0.293 ± 0.0173 E-score.

On to CACCTTGA, for which the binding signal came out at 0.177 ± 0.00756 E-score.

As for ACCCCTCG, the binding signal is 0.3069 ± 0.00276 E-score.

Regarding AGCAGGTG, the binding signal was found to be 0.335 ± 0.0234 E-score.

Regarding AAGACGTG, the binding signal was determined as 0.166 ± 0.073 E-score.

Turning to CACAACAC, the binding signal was 0.38 ± 0.0127 E-score.

For ACCCCCTA, the binding signal was determined as 0.337 ± 0.0127 E-score.

For CGGGCGAC, the binding signal came to 0.215 ± 0.0122 E-score.

Turning to AGTGTTTA, the binding signal stood at 0.296 ± 0.0461 E-score.

On to CTCCCCTA, for which the binding signal came out at 0.159 ± 0.0508 E-score.

CGTACACA: the binding signal worked out at 0.268 ± 0.0421 E-score.

For the sequence AGGGTAAG, the binding signal came to 0.152 ± 0.023 E-score.

With CGCGCACC, the binding signal came out at 0.193 ± 0.014 E-score.

Take GAGGGATC: the binding signal came to 0.213 ± 0.0344 E-score.

The values above are taken from publication PMC10668032, “Altered binding affinity of SIX1-Q177R correlates with enhanced WNT5A and WNT pathway effector expression in Wilms tumor”.
